Several values for one entry are separate records, joined by “and”; a condition that tells them apart may be missing. Equal values may be shown once. Records with an inconclusive call do not appear. A call without a number means that no potency is given here. Activity calls are given as the source filed them. Calls come from the whole dose curve; as a rule, active = well fitted cell-killing curve with a large enough effect in the repeat runs; inconclusive = weak or mixed curves, or effect the other way; inactive = flat fitted curve, though single readings scatter.

Results on 40 compounds are retold here after PubChem BioAssay (Tox21).
Potency is the fitted concentration of half-maximal effect.

The nature of the first test: cAMP Responsive Elements (CRE) small molecule antagonists, cell-based qHTS assay: qHTS cell viability counter screen (AID 2060913). Note: nearly all actives have a fitted effect of over 40% in size. To be noted: CRE-bla HEK293T viability, CellTiter-Glo luminescence, 5 h; series mostly up to 92.4 µM. In short, it runs like this: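 CRE-bla HEK293T cells (2,000/well, 18 h) given compound plus NKH477 0.25 uM final for 3 h at 37C; viability counter-screen by CellTiter-Glo luminescence in same wells after 30 min.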
(In general: Quantitative high-throughput screening tests each substance at several concentrations.)
`COc1cccc(C(=O)NN(C(=O)c2cc(C)cc(C)c2)C(C)(C)C)c1C`: the Potency entry was “inactive”.

With `C[N+](C)(C)CC(=O)O`, the Potency result was “inactive”.

Turning to `CCC(C)c1cc([N+](=O)[O-])cc([N+](=O)[O-])c1OC(=O)C=C(C)C` (stereo not given), the Potency entry is “inactive”.

In the case of `CC(Cc1ccc2c(c1)OCO2)NO` (stereo not given), the Potency result is “inactive”.

For `CCCCN(CCCC)C(=S)[S-].CCCCN(CCCC)C(=S)[S-].[Zn+2]`, the Potency entry was “inactive”.

Consider `O=C(O)COc1cc(Cl)c(Cl)cc1Cl`, for which the Potency result was “inactive”.

Regarding `CCOS(C)(=O)=O`, the Potency entry is “inactive”.

Consider `Oc1c(Cl)c(Cl)cc(Cl)c1Cl`, for which the Potency result is “inactive”.

In the case of `CN(C)C(=O)Nc1ccc(Cl)cc1`, the Potency entry was “inactive”.

For `COC(=O)c1ccccc1N`, the Potency result is “inactive”.

As to `OC[P+](CO)(CO)CO`, the Potency entry is “inactive”.

With `N#CCCCl`, the Potency result was “inactive”.

Consider `[Cl-].[Cl-].[Hg+2]`, for which the Potency was 19.2 µM (active) and 8.63 µM (active).

On to `COC(=O)c1c(C(F)F)nc(C(F)(F)F)c(C2=NCCS2)c1CC(C)C`, for which the Potency entry was “inactive”.

Take `O=C1NC(=O)C(=O)C(=O)N1`: the Potency result was “inactive”.

In the case of `COc1cc(C=O)cc2c1[C@H](COC(N)=O)[C@]1(OC(C)=O)ON2C[C@H]2[C@@H]1N2C(C)=O`, the Potency entry is “inactive”.

As for `Cc1ccccc1OP(=O)(Oc1ccccc1C)Oc1ccccc1C`, the Potency result was “inactive”.

Turning to `CC1CC(=O)O1` (stereo not given), the Potency result was “inactive”.

Take `ClCc1ccccn1`: the Potency entry is “inactive”.

Turning to `Cn1cc(C2=C(c3cn(C4CCN(Cc5ccccn5)CC4)c4ccccc34)C(=O)NC2=O)c2ccccc21`, the Potency entry was “inactive”.

In the case of `CC/C(=N\OC/C=C/Cl)C1=C(O)CC(C2CCOCC2)CC1=O` (stereo not given), the Potency entry was “inactive”.

Regarding `CN(C)c1ccc(N)cc1`, the Potency result was “inactive”.

In the case of `CC(=O)C(C)(C)C`, the Potency entry is “inactive”.

For `BrCCCBr`, the Potency entry was “inactive”.

For `O=[N+]([O-])O[C@H]1CO[C@H]2[C@@H]1OC[C@H]2O[N+](=O)[O-]`, the Potency entry was “inactive”.

As for `O=C(NC(=O)c1cc(F)c(F)cc1Cl)Nc1cc(F)ccc1N1CCC(C(=O)O)CC1`, the Potency entry is “inactive”.

As for `O=C(O)[C@H](O)[C@@H](O)C(=O)O`, the Potency entry is “inactive”.

Consider `O=C/C=C/c1ccccc1`, for which the Potency entry is “inactive”.

Consider `CN(C1CCCCC1)C1CCCCC1`, for which the Potency entry was “inactive”.

For the compound `c1nc[nH]n1`, the Potency entry was “inactive”.

`C[N+]1(CCC(C(N)=O)(c2ccccc2)c2ccccc2)CCCCC1`: the Potency result is “inactive”.

`CC(C)C(C)(N)C#N` (stereo not given): the Potency result was “inactive”.

For the compound `COCC(=O)N(c1c(C)cccc1C)[C@H](C)C(=O)OC`, the Potency entry is “inactive”.

For `CC(=O)c1cc2c(cc1C)C(C)(C)C(C)CC2(C)C` (stereo not given), the Potency result was “inactive”.

As to `O=c1[nH]c(=O)n(Cl)c(=O)n1Cl`, the Potency entry is “inactive”.

Consider `N#Cc1cc([N+](=O)[O-])ccc1N`, for which the Potency result was “inactive”.

Regarding `COP(=S)(OC)Oc1cc(Cl)c(Cl)cc1Cl`, the Potency result was “inactive”.

Regarding `C=CC(=O)[O][Sn]([CH2]CCC)([CH2]CCC)[CH2]CCC`, the Potency is 8.63 µM (active).

Regarding `CCCN(CCC)CCc1c[nH]c2ccccc12`, the Potency entry was “inactive”.

As to `N#CCCC(Br)(C#N)CBr` (stereo not given), the Potency entry was “inactive”.

The nature of the next test: cAMP Responsive Elements (CRE) small molecule agonists, cell-based qHTS assay: qHTS cell viability counter screen (AID 2060914). Note: nearly all actives have a fitted effect of over 50% in size. As to conditions: CRE-bla HEK293T viability, CellTiter-Glo luminescence, 5 h; series mostly up to 92.4 µM. Put shortly:
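In the same wells as the reporter read, viability of CRE-bla HEK 293T cells was quantified by CellTiter-Glo luminescence after a 3 h compound exposure.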
As for `COc1cccc(C(=O)NN(C(=O)c2cc(C)cc(C)c2)C(C)(C)C)c1C`, the Potency entry was “inactive”.

Consider `C[N+](C)(C)CC(=O)O`, for which the Potency result is “inactive”.

As to `CCC(C)c1cc([N+](=O)[O-])cc([N+](=O)[O-])c1OC(=O)C=C(C)C` (stereo not given), the Potency result was “inactive”.

Turning to `CC(Cc1ccc2c(c1)OCO2)NO` (stereo not given), the Potency result is “inactive”.

Consider `CCCCN(CCCC)C(=S)[S-].CCCCN(CCCC)C(=S)[S-].[Zn+2]`, for which the Potency entry is “inactive”.

On to `O=C(O)COc1cc(Cl)c(Cl)cc1Cl`, for which the Potency result is “inactive”.

In the case of `CCOS(C)(=O)=O`, the Potency result was “inactive”.

In the case of `Oc1c(Cl)c(Cl)cc(Cl)c1Cl`, the Potency result was “inactive”.

As to `CN(C)C(=O)Nc1ccc(Cl)cc1`, the Potency result is “inactive”.

Take `COC(=O)c1ccccc1N`: the Potency entry is “inactive”.

Take `OC[P+](CO)(CO)CO`: the Potency result was “inactive”.

In the case of `N#CCCCl`, the Potency result was “inactive”.

For `[Cl-].[Cl-].[Hg+2]`, the Potency was 21.6 µM (active) and 12.2 µM (active).

Regarding `COC(=O)c1c(C(F)F)nc(C(F)(F)F)c(C2=NCCS2)c1CC(C)C`, the Potency entry is “inactive”.

For `O=C1NC(=O)C(=O)C(=O)N1`, the Potency result is “inactive”.

As to `COc1cc(C=O)cc2c1[C@H](COC(N)=O)[C@]1(OC(C)=O)ON2C[C@H]2[C@@H]1N2C(C)=O`, the Potency entry is “inactive”.

`Cc1ccccc1OP(=O)(Oc1ccccc1C)Oc1ccccc1C`: the Potency entry is “inactive”.

As to `CC1CC(=O)O1` (stereo not given), the Potency entry was “inactive”.

As to `ClCc1ccccn1`, the Potency entry was “inactive”.

In the case of `Cn1cc(C2=C(c3cn(C4CCN(Cc5ccccn5)CC4)c4ccccc34)C(=O)NC2=O)c2ccccc21`, the Potency result was “inactive”.

For `CC/C(=N\OC/C=C/Cl)C1=C(O)CC(C2CCOCC2)CC1=O` (stereo not given), the Potency entry was “inactive”.

On to `CN(C)c1ccc(N)cc1`, for which the Potency entry is “inactive”.

For the compound `CC(=O)C(C)(C)C`, the Potency result was “inactive”.

On to `BrCCCBr`, for which the Potency result is “inactive”.

With `O=[N+]([O-])O[C@H]1CO[C@H]2[C@@H]1OC[C@H]2O[N+](=O)[O-]`, the Potency entry was “inactive”.

As for `O=C(NC(=O)c1cc(F)c(F)cc1Cl)Nc1cc(F)ccc1N1CCC(C(=O)O)CC1`, the Potency entry was “inactive”.

`O=C(O)[C@H](O)[C@@H](O)C(=O)O`: the Potency result was “inactive”.

For `O=C/C=C/c1ccccc1`, the Potency entry was “inactive”.

Consider `CN(C1CCCCC1)C1CCCCC1`, for which the Potency entry is “inactive”.

Consider `c1nc[nH]n1`, for which the Potency entry was “inactive”.

`C[N+]1(CCC(C(N)=O)(c2ccccc2)c2ccccc2)CCCCC1`: the Potency result is “inactive”.

For the compound `CC(C)C(C)(N)C#N` (stereo not given), the Potency entry was “inactive”.

In the case of `COCC(=O)N(c1c(C)cccc1C)[C@H](C)C(=O)OC`, the Potency entry was “inactive”.

On to `CC(=O)c1cc2c(cc1C)C(C)(C)C(C)CC2(C)C` (stereo not given), for which the Potency result was “inactive”.

Turning to `O=c1[nH]c(=O)n(Cl)c(=O)n1Cl`, the Potency result was “inactive”.

With `N#Cc1cc([N+](=O)[O-])ccc1N`, the Potency result was “inactive”.

As for `COP(=S)(OC)Oc1cc(Cl)c(Cl)cc1Cl`, the Potency entry was “inactive”.

Consider `C=CC(=O)[O][Sn]([CH2]CCC)([CH2]CCC)[CH2]CCC`, for which the Potency was 6.86 µM (active).

Regarding `CCCN(CCC)CCc1c[nH]c2ccccc12`, the Potency entry was “inactive”.

With `N#CCCC(Br)(C#N)CBr` (stereo not given), the Potency result was “inactive”.
